These results are taken from PubChem BioAssay (NCI).

For the experiment, the system named is MDA-MB-468 breast. As to the kind of experiment: NCI-60 one-dose screen, 48 h (100 = growth as untreated, 0 = no growth, -100 = all killed). As to conditions: 10 µM unless noted.

Structures are written as SMILES. Values joined by “and” are separate entries in the source; they are usually repeats but may differ in a detail not shown here. Equal values may be shown once. Compounds without any hit were thinned out: in the full panel of roughly 83,000, 20% have a hit.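 Activity criterion: percent growth below 10, measured after cells in 96-well plates were exposed to a single compound concentration for 48 hours.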 Values without a mark were called inactive. Active and inactive are the calls of the source.

Turning to `C[C@@H](Nc1cc(F)cc(F)c1)c1cc(C(=O)N(C)C)cc2c(=O)cc(N3CCOCC3)oc12`, the growth is 12.6%.
Under `O=C(Nc1ncc(Cc2ccccc2Cl)s1)c1ccc2c(c1)OCCO2` stands 18.5%.
Under `CCN(CC)S(=O)(=O)c1ccc(OC)c(NC(=O)c2[nH]c(C)c3c2CCCCC3=O)c1` stands 10.7%; under `COc1ccc(S(=O)(=O)N2CCCCCC2)cc1NC(=O)c1[nH]c(C)c2c1CCCCC2=O`, 4% (active).
`O=C(CN1CCOCC1)Nc1ccc2ncnc(Nc3ccc(Oc4cccc(F)c4)c(Cl)c3)c2c1`: the growth is -17.1% (active).
Consider `Nc1ncnc2c1ncn2C1OC(COC(c2ccccc2)(c2ccccc2)c2ccccc2)C(O)C1O` (centres undefined), for which the growth was 89%.
Turning to `COC(=O)c1c2c(c(C)[n+]([O-])c1C)C(=O)C=C(NCc1ccc(Cl)cc1)C2=O`, the growth is -67% (active).
As to `Cc1cc(C)c(N)c(Br)c1`, the growth was 104% and 107%.
Turning to `O=c1cc(-c2ccccc2)[nH]c(=S)[nH]1`, the growth was 115%.
For `CCN(CC)C(=O)CCCCCn1c2ccccc2c2c3c(c4c5ccccc5[nH]c4c21)C(=O)N(O)C3=O`, the growth is 51.5%.
For `COc1ccc(-n2c(C)nc3c(c(C)nn3-c3ccccc3)c2=O)cc1`, the growth was -15.7% (active).
Under `NC(N)=Nc1ccc(Oc2cccc(Nc3cccc(C(F)(F)F)c3)c2)cn1` stands -37.1% (active).
Then `NNc1ccc(Cl)cc1Cl`, with 91.5%; and `N#CCCN1C/C(=C/c2ccccc2)C(=O)/C(=C/c2ccccc2)C1`, with 11.7%; and `C=CC(=O)Nc1cccc(-c2nc(SC)nc(NCCc3ccc(OC)c(OC)c3)c2C#N)c1`, with 19.2%.
Take `O=S(=O)(c1ccc(NC(=S)NCc2cccnc2)cc1)N1CCCCC1`: the growth was 72.3%.
Turning to `Cc1ccc(NC(=O)N[C@@H](Cc2cc(F)cc(F)c2)C(=O)N[C@@H]2C(=O)N3CCC[C@H]3C(=O)N3CCCC[C@H]3C(=O)N[C@@H](C)C(=O)N3C[C@H](C)C[C@H]3C(=O)O[C@H]2C)cc1`, the growth is 5.99% (active).
Then `O=c1ccccc(-c2ccc(-c3ccco3)cc2)c1O`, with 12.1%.
As to `CN(C)c1ccc(/C=C/C(=O)c2ccc(NC(N)=O)cc2)cc1`, the growth is 81%.
Then `NCCCNc1nc2ccc(Cl)cc2c2c(=O)c3cc(F)ccc3sc12`, with 43.3%.
Then `Cc1ccc(NS(=O)(=O)c2ccc(-c3cnc(C4CC4)o3)cc2)cc1C`, with -25.6% (active).
Then `Cc1ccc(S(=O)(=O)NCCNc2nc(Nc3ccc(N4CCN(C)CC4)cc3)nc3ccsc23)cc1`, with 94.1%.
In the case of `CC(=O)Cc1nsc(NC(=O)c2cc(-c3cc(Cl)cc(Cl)c3)oc2C)n1`, the growth was 97.6%.
Then `CCOc1ccc(/C=N/N=C(N)N)cc1OCC`, with 98.3%.
Turning to `OC(COc1ccccc1)CN1CCN(c2ccc(Cl)cc2)CC1` (centres undefined), the growth was 104%.
Then `COc1ccc(-c2cn(-c3ccccc3)c(-c3ccccc3)n2)cc1OC`, with 9.76% (active); and `COc1cc(NCc2cn(-c3ccc(C(=O)O)cc3)nc2-c2ccc(C(=O)O)cc2)cc(OC)c1OC`, with 102%.
Then `COc1cc2ncnc(-n3ncc4cc(NC(=O)Nc5ccc(Cl)c(Cl)c5)ccc43)c2cc1OC`, with -70.5% (active); and `COc1ccc(Cc2cc(-c3ccccc3C)n[nH]c2=O)cc1`, with 91.1%; and `COc1ccc2c(ccc[n+]2C)c1`, with 81.5%.
As to `O=C(O)c1cc2ccccc2s1`, the growth was 112%.
Then `Cc1cc(O)ccc1C1=NN(c2ccc(S(C)(=O)=O)cc2)C(=O)CC1`, with 103%; and `CCO/C=N/C1=C(C#N)C(c2ccc(Cl)cc2)c2c(c3ccc(C)cc3[nH]c2=O)O1` (centres undefined), with 96.8%.
With `COc1ccc(OC)c2c1CCC1(C2)NC(=O)NC1=O` (centres undefined), the growth is 106%.
As for `COc1cc(/C=N/n2cnc3oc(-c4ccccc4)cc3c2=N)cc(CN2CCCC2)c1O`, the growth is 82%.
With `O=C1CCc2c(sc3[nH]c(=S)n(Cc4ccc(Cl)cc4)c(=O)c23)C1`, the growth was -18.7% (active).
On to `Cn1[nH]cc(/C=N/C(N)=O)c1=O`, for which the growth is 119%.
Take `CC1=CCC(OC(=O)C(C)(C)CC(O)(C(C)O)C(O)C2(C)C=CC(Cc3ccc(C(C)C)cc3)(C(C)C)CC2)(C(C)C)CC1` (centres undefined): the growth was 83.1%.
For the molecule `C[C@@H](NC(=O)c1ncnc(N)c1Cl)c1ncc(C(=O)Nc2cc(C(F)(F)F)c(Cl)cn2)s1`, the growth is 92.6%.
